# Assay results taken from the supplement of paper PMC8728848.
# Only a selection was taken, and the strongest signals are over-represented in it overall.
# Experiments:
# Experiment in all cases: glycan array binding signal (z-score within array); higher = stronger binding
# Conditions in all cases: glycan notation: IUPAC condensed, linker removed
# Fuc(a1-2)Gal = biological target: Fuc(a1-2)Gal
# Summary of the method: (§1)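 Glycan array binding is given as a within-array Z-score, which can be read as non-binding when negative. The arrays, 3228 of them, came from the Consortium for Functional Glycomics database and were retained only where the protein sequence was available. Z-scores were averaged across arrays of the same protein sequence at different concentrations or buffers and across linkers.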
# [1] = biological target: Fuc(a1-2)Gal(b1-3)GalNAc(a1-3)[Fuc(a1-2)]Gal(b1-4)Glc
# Summary of the method: as §1
# [2] = biological target: Fuc(a1-2)Gal(b1-3)GalNAc(b1-3)Gal(a1-4)Gal(b1-4)Glc
# Summary of the method: as §1
# [3] = biological target: Fuc(a1-2)Gal(b1-3)GlcNAc6S
# Summary of the method: as §1
# [4] = biological target: Fuc(a1-2)Gal(b1-3)[Fuc(a1-4)]GlcNAc(b1-2)Man(a1-3)[Fuc(a1-2)Gal(b1-3)[Fuc(a1-4)]GlcNAc(b1-2)Man(a1-6)]Man(b1-4)GlcNAc(b1-4)[Fuc(a1-6)]GlcNAc(b1-4)[Fuc(a1-6)]GlcNAc
# Summary of the method: as §1
# [5] = biological target: Fuc(a1-2)Gal(b1-4)GlcNAc(b1-3)Gal(b1-4)GlcNAc
# Summary of the method: as §1
# [6] = biological target: Fuc(a1-2)Gal(b1-4)GlcNAc(b1-6)GalNAc
# Summary of the method: as §1
# [7] = biological target: Fuc(a1-2)Gal(b1-4)[Fuc(a1-3)]GlcNAc(b1-3)[Neu5Ac(a2-6)Gal(b1-4)GlcNAc(b1-6)]Gal(b1-4)Glc
# Summary of the method: as §1
# Fuc(a1-2)Gal6S(b1-4)Glc = biological target: Fuc(a1-2)Gal6S(b1-4)Glc
# Summary of the method: as §1
# [8] = biological target: Fuc(a1-2)Gal6S(b1-4)Glc6S
# Summary of the method: as §1
# Fuc(a1-2)[Gal(a1-3)]Gal = biological target: Fuc(a1-2)[Gal(a1-3)]Gal
# Summary of the method: as §1
# [9] = biological target: Fuc(a1-2)[Gal(a1-3)]Gal(b1-3)GlcNAc(b1-2)Man(a1-3)[Fuc(a1-2)[Gal(a1-3)]Gal(b1-3)GlcNAc(b1-2)Man(a1-6)]Man(b1-4)GlcNAc(b1-4)GlcNAc
# Summary of the method: as §1
# [10] = biological target: Fuc(a1-2)[Gal(a1-3)]Gal(b1-4)Glc
# Summary of the method: as §1
# [11] = biological target: Fuc(a1-2)[GalNAc(a1-3)]Gal(b1-3)GlcNAc(b1-6)GalNAc
# Summary of the method: as §1
# [12] = biological target: Fuc(a1-2)[GalNAc(a1-3)]Gal(b1-4)GlcNAc(b1-6)GalNAc
# Summary of the method: as §1
# [13] = biological target: Fuc(a1-2)[GalNAc(a1-4)]Gal(b1-4)GlcNAc
# Summary of the method: as §1
# [14] = biological target: Fuc(a1-2)[GalNAc(b1-3)]Gal
# Summary of the method: as §1
# [15] = biological target: Fuc(a1-3)[Gal(b1-4)]GlcNAc(b1-6)[Gal(b1-3)GlcNAc(b1-3)]Gal(b1-4)Glc
# Summary of the method: as §1
# Gal(a1-2)Gal = biological target: Gal(a1-2)Gal
# Summary of the method: as §1
# [16] = biological target: Gal(a1-3)Gal(b1-4)GlcNAc(b1-2)Man
# Summary of the method: as §1
# [17] = biological target: Gal(a1-3)Gal(b1-4)GlcNAc(b1-6)GalNAc
# Summary of the method: as §1
# Gal(a1-4)Gal(b1-4)GlcNAc = biological target: Gal(a1-4)Gal(b1-4)GlcNAc
# Summary of the method: as §1
# Gal(b1-3)Gal(b1-4)GlcNAc = biological target: Gal(b1-3)Gal(b1-4)GlcNAc
# Summary of the method: as §1
# Gal(b1-3)GalNAc = biological target: Gal(b1-3)GalNAc
# Summary of the method: as §1
# [18] = biological target: Gal(b1-3)GlcNAc(a1-3)Gal(b1-4)GlcNAc
# Summary of the method: as §1
# [19] = biological target: Gal(b1-3)GlcNAc(b1-3)Gal(b1-4)GlcNAc(b1-2)[Gal(b1-3)GlcNAc(b1-3)Gal(b1-4)GlcNAc(b1-6)]Man(a1-6)[Gal(b1-3)GlcNAc(b1-3)Gal(b1-4)GlcNAc(b1-2)Man(a1-3)]Man(b1-4)GlcNAc(b1-4)[Fuc(a1-6)]GlcNAc
# Summary of the method: as §1
# [20] = biological target: Gal(b1-3)GlcNAc(b1-6)GalNAc
# Summary of the method: as §1
# Gal(b1-3)GlcNAc6S = biological target: Gal(b1-3)GlcNAc6S
# Summary of the method: as §1
# Gal(b1-4)GlcNAc = biological target: Gal(b1-4)GlcNAc
# Summary of the method: as §1
# [21] = biological target: Gal(b1-4)GlcNAc(b1-3)Gal(b1-3)GalNAc
# Summary of the method: as §1
binder,measurement,setting,value
"MGL (Homo sapiens), Q8IUN9 (protein) MTRTYENFQYLENKVKVQGFKNGPLPLQSLLQRLCSGPCHLLLSLGLGLLLLVIICVVGFQNSKFQRDLVTLRTDFSNFTSNTVAEIQALTSQGSSLEETIASLKAEVEGFKQERQAGVSELQEHTTQKAHLGHCPHCPSVCVPVHSEMLLRVQQLVQDLKKLTCQVATLNNNASTEGTCCPVNWVEHQDSCYWFSHSGMSWAEAEKYCQLKNAHLVVINSREEQNFVQKYLGSAYTWMGLSDPEGAWKWVDGTDYATGFQNWKPGQPDDWQGHGLGGGEDCAHFHPDGRWNDDVCQRPYHWVCEAGLGQTSQESH",glycan array binding signal (z-score),Fuc(a1-2)Gal,-0.232
same,glycan array binding signal (z-score),[1],-0.246
same,glycan array binding signal (z-score),[2],-0.242
same,glycan array binding signal (z-score),[3],-0.178
same,glycan array binding signal (z-score),[4],-0.238
same,glycan array binding signal (z-score),[5],-0.247
same,glycan array binding signal (z-score),[6],3.85
same,glycan array binding signal (z-score),[7],-0.247
same,glycan array binding signal (z-score),Fuc(a1-2)Gal6S(b1-4)Glc,-0.242
same,glycan array binding signal (z-score),[8],-0.254
same,glycan array binding signal (z-score),Fuc(a1-2)[Gal(a1-3)]Gal,-0.241
same,glycan array binding signal (z-score),[9],-0.249
same,glycan array binding signal (z-score),[10],-0.237
same,glycan array binding signal (z-score),[11],3.6
same,glycan array binding signal (z-score),[12],4.98
same,glycan array binding signal (z-score),[13],3.39
same,glycan array binding signal (z-score),[14],4.3
same,glycan array binding signal (z-score),[15],-0.251
same,glycan array binding signal (z-score),Gal(a1-2)Gal,-0.25
same,glycan array binding signal (z-score),[16],-0.252
same,glycan array binding signal (z-score),[17],3.79
same,glycan array binding signal (z-score),Gal(a1-4)Gal(b1-4)GlcNAc,-0.232
same,glycan array binding signal (z-score),Gal(b1-3)Gal(b1-4)GlcNAc,-0.245
same,glycan array binding signal (z-score),Gal(b1-3)GalNAc,-0.242
same,glycan array binding signal (z-score),[18],-0.245
same,glycan array binding signal (z-score),[19],-0.049
same,glycan array binding signal (z-score),[20],3.24
same,glycan array binding signal (z-score),Gal(b1-3)GlcNAc6S,-0.249
same,glycan array binding signal (z-score),Gal(b1-4)GlcNAc,-0.243
same,glycan array binding signal (z-score),[21],-0.27
